Outcome and AC50 data for 26 compounds are collected here from PubChem BioAssay (EPA / NIEHS).

The source made the active and inactive calls. The calls were made as follows: active = hit-call score of the fitted dose curve at least 0.9, where 1 is the maximum; inactive = score below 0.9.

Read-out in the test: Transforming growth factor beta 1 (TGFb1), TGFB1 (gene 7040)
The test can be described thus: BSK_KF3CT_TGFb1: BioMAP Diversity Plus: KF3CT Assay for Transforming growth factor beta 1 (TGFb1) Biomarker Activity (AID 2283072). To be noted: primary human keratinocytes with fibroblasts; actives raise or lower the signal. How it is done: BSK_KF3CT is a cell-based, multiplexed-readout assay that uses keratinocytes and foreskin fibroblasts, a human skin primary cell co-culture, with measurements taken at 24 hours after chemical dosing in a 96-well plate.BSK_KF3CT_TGFb1 is an assay component measured in the BSK_KF3CT assay. It measures TGF-b1 antibody related to regulation of gene expression using ELISA technology.Data from the assay component BSK_KF3CT_TGFb1 was analyzed into 1 assay endpoint. This assay endpoint, BSK_KF3CT_TGFb1, was analyzed with bidirectional fitting relative to DMSO as the negative control and baseline of activity. Using a type of binding reporter, gain or loss-of-signal activity can be used to understand changes in the signaling as they relate to the gene TGFB1. Furthermore, this assay endpoint can be referred to as a primary readout, because this assay has produced multiple assay endpoints where this one serves a signaling function. To generalize the intended target to other relatable targets, this assay endpoint is annotated to the growth factor intended target family, where the subfamily is transforming growth factor beta.
The levels of cell surface (or secreted, indicated by the prefix "s") biomarker endpoints were measured by ELISA. Overt cytotoxicity to cells in confluent adherent cultures (all systems other than the BT system) was assessed by measuring total protein levels using sulforhodamine B (SRB) staining in parallel cultures at the time of biomarker measurements, indicated as SRB endpoints. For proliferation assays for adherent cell types, individual cell types are cultured at sub-confluence and relative cell numbers quantified by SRB staining at time points optimized for each system (48 h: 3C and CASM3C systems; 72 h: BT and HDF3CGF systems; 96 h: SAg system). SRB was performed by staining cells with 0.1% SRB after fixation with 10% TCA and reading wells at 560 nm.Viability and proliferation of PBMC (T cells) was quantified by Alamar Blue reduction for the SAg and BT systems. For PBMC viability (referred to as PBMC Cytotoxicity within the assay endpoint names), cells were plated (75,000/well in a 96-well plate) and then chemical samples added for 1 h before addition of activators, SEB and TSST-1 (20 ng/mL final concentration each). Cells were incubated for 90 h. Then, Alamar Blue (20 uL/well) (Invitrogen, Cat DAL1100) was added for 6 h, and the plates were read with a fluorescence microplate reader at 546/580 nm (excitation/emission). For PBMC proliferation, cells were plated and activated as above but incubated for only 16 h prior to addition of Alamar Blue. Plates were read after 6 h.
As to `COc1ccc2nc(N)sc2c1`, the result was inactive.

As a reminder, the AC50 is the concentration giving half of the maximal activity seen. For the compound `C=CCOc1c(Br)cc(Br)cc1Br`, the AC50 was 9.26 µM (active).

As to `CCOc1nc(F)cc2nc(S(=O)(=O)Nc3c(Cl)cccc3C(=O)OC)nn12`, the outcome was inactive.

Turning to `CCCCC/C=C\C/C=C\CCCCCCCC(=O)OC`, the AC50 is 16.4 µM (active).

As for `C#CC1(O)CC[C@H]2[C@@H]3CCC4=CCCC[C@@H]4[C@H]3CC[C@@]21C` (stereo partly specified), the AC50 is 25.4 µM (active).

`c1ccc2c(c1)ccc1cc3c(ccc4ccccc43)cc12`: the outcome was inactive.

For `O=Nc1ccc(O)cc1`, the result was inactive.

As for `N#[N+]c1ccc2c(S(=O)(=O)[O-])cccc2c1O`, the outcome was inactive.

For `COCc1c(C(C)C)nc(C(C)C)c(/C=C/[C@@H](O)C[C@@H](O)CC(=O)O)c1-c1ccc(F)cc1`, the result was inactive.

For the compound `CCCCC(CC)COC(=O)c1ccccc1O` (stereo unspecified), the outcome was inactive.

For the compound `CC(C)C(=O)C(C)C`, the result was inactive.

As to `O=c1c2ccccc2oc2ccccc12`, the outcome was inactive.

With `O=C(Nc1ccccc1SSc1ccccc1NC(=O)c1ccccc1)c1ccccc1`, the result was inactive.

Regarding `CCCCNc1ccc(NCCCC)c2c1C(=O)c1ccccc1C2=O`, the outcome was inactive.

Take `c1ccc2c(c1)ccc1ncccc12`: the result was inactive.

For the compound `CC(C)(c1cc(Br)c(OCCO)c(Br)c1)c1cc(Br)c(OCCO)c(Br)c1`, the concentration at half-maximal activity (AC50) was 6.03 µM (active).

On to `CCO[Si](CCCN=C=O)(OCC)OCC`, for which the outcome was inactive.

`C=CC=CC=CCCCCC`: the result was inactive.

Take `CCCCCCCCCCCCCCCC[N+](C)(C)CC`: the AC50 was 7.9 µM (active).

As for `O=C(Cl)c1cc(C(=O)Cl)cc(C(=O)Cl)c1`, the AC50 was 28.2 µM (active).

As to `CCCCCCCCc1ccc(Nc2ccc(CCCCCCCC)cc2)cc1`, the result was inactive.

`c1ccc(-c2ccccn2)nc1`: the outcome was inactive.

As for `C/C=C\C/C=C/CCCCCCCCOC(C)=O`, the concentration at half-maximal activity (AC50) is 10.8 µM (active).

Take `S=C(NC1CCCCC1)NC1CCCCC1`: the result was inactive.

With `C=CC(=O)OCC(Br)CBr` (stereo unspecified), the AC50 is 5.81 µM (active).

On to `CC1OC1C1CCC2(C)OC2C1` (stereo unspecified), for which the outcome was inactive.
